# Source: PubChem
# TWEAK Fn14 block = TWEAK-Fn14 signaling inhibition. TWEAK-stimulated Fn14 reporter cells, luciferase luminescence, 8 h. inhibition, % at 10 µM. 360,000 compounds, 2% hits. AID 1159606; in the data active = inhibition above about 50%
# KKLEB tox = CF airway cell cytotoxicity counter-screen. AID 602141. 360,000 compounds, 0.36% hits. KKLEB CF airway cells viability, ATPlite luminescence, overnight; active compounds read low; cells stimulated with P. aeruginosa culture filtrate. activity change (cytotoxicity), % at 5 µM;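 active = corrected activity change at or below -50% at 5 µM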
# HIF-2a inh = HIF-2a inhibition; 360,000 compounds, 0.72% hits; inhibition, % at 18.8 µM; 786-0 RCC cells HIF-2a reporter, luciferase luminescence, overnight; AID 624352;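 active = inhibition of the luminescence signal of 40% or more relative to plate controls, in a single-dose primary screen at 18.75 µM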
# CF NFkB inh = blocks PAF-induced NF-kB reporter in cystic fibrosis cells; 360,000 compounds, 0.86% hits; AID 588850; inhibition, % at 5 µM; KKLEB NF-kB-GFP reporter, GFP fluorescence overnight;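 active = at least 50% inhibition at 5 µM, scaled per plate between neutral and stimulator controls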;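 note: PAF is a Pseudomonas aeruginosa culture filtrate used as stimulus; plate controls were PAF-stimulated DMSO wells for no effect and unstimulated DMSO wells for full effect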
# LGR2 inh = Drosophila LGR2 receptor signaling inhibition; HEK293 LGR2, CRE-luciferase, bursicon-stimulated, 4 h; AID 720647; 380,000 compounds, 0.35% hits; inhibition, % at 9.99 µM;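 active = drop in luminescence signal, shown as inhibition above about 50% in the replicate tests, limit read from the data, passing the limit was not always enough; inconclusive = probably only some replicates passing the limit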;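 note: agonist challenge used bursicon conditioned medium at about half maximal strength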
# hiPSC survival = increases survival of single human iPS cells; hiPSC single-cell survival, ATPlite luminescence; 100% = ROCK inhibitor wells, 0% = DMSO; 360,000 compounds, 0.044% hits; survival enhancement, % at 20 µM; in the data active = survival enhancement above about 18%;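 note: cells exposed to compounds for 16 hours before the ATP read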
# Mdm2-MdmX confirm = Mdm2/MdmX (human) interaction inhibition, confirmed; shares compounds with HIF-2a inh; SaOS-2 split-luciferase Mdm2/MdmX complementation, luminescence; inhibition, % at 8 µM; 740 compounds, 99% hits;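 active = mean inhibition of the luminescence signal across two replicates at or above 26 percent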
# Target sequence (O15151 whole entry, looked up): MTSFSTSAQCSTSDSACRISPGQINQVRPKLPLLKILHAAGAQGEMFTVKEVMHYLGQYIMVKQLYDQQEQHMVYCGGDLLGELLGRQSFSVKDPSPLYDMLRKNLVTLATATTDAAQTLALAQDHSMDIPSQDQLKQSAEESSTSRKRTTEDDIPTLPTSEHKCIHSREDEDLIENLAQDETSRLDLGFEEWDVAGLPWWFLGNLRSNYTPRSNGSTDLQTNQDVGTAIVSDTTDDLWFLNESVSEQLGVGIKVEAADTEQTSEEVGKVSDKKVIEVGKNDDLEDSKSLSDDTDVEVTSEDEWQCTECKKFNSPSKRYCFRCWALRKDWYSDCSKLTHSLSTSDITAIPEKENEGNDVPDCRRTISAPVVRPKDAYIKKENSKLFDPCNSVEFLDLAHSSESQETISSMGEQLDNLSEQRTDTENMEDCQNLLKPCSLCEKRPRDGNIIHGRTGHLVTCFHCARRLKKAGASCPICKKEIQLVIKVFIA
# Target sequence (Q00987 whole entry, looked up): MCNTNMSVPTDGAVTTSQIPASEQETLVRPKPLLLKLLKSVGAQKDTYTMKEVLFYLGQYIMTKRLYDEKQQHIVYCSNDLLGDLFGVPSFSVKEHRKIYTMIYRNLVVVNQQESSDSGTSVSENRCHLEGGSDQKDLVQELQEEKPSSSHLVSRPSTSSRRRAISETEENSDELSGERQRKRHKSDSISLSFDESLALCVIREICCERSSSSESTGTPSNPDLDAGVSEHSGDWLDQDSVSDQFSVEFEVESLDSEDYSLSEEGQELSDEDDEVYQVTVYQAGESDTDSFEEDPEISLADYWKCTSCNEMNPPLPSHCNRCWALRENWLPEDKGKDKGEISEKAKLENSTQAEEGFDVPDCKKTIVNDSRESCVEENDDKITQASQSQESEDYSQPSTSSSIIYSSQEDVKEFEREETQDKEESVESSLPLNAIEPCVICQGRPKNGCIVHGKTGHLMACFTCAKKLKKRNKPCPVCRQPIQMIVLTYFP
# HIF-2a inh conf = confirmation of HIF-2a inhibitors; 1,800 compounds, 56% hits; shares compounds with HIF-2a inh; inhibition, % at 18.8 µM; 786-0 RCC cells, HIF-2a luciferase reporter luminescence, overnight;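 active = mean inhibition across four replicates of at least 40 percent at the single tested concentration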
# HIF-1a counter = HIF-1a inhibition counter-screen for HIF-2a hits. shares compounds with HIF-2a inh. inhibition, % at 18.8 µM. MiaPaCa-2 HIF-1a luciferase reporter, desferoxamine, overnight. 1,800 compounds, 72% hits. AID 651589;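 active = mean inhibition of the reporter signal across four replicates at the single tested dose of 50% or more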
# Starred values were filed as active, the others as inactive; u = inconclusive; x = no result given. This is a sample that favours compounds with a hit; in the whole collection about 2.3% have one here.
SMILES,TWEAK Fn14 block,KKLEB tox,HIF-2a inh,CF NFkB inh,LGR2 inh,hiPSC survival,HIF-2a inh conf,HIF-1a counter,others
COc1ccc(/C=C/C(O)=C2/C(=O)N(C)C3(C)CC2c2ccccc2O3)cc1 (stereo not drawn),28,-6,54*,7,x,-3,-5,54*,
O=C(CCl)N=c1sccn1Cc1ccccc1Cl,-1,-68*,8,78*,-10,0,x,x,Mdm2-MdmX confirm=103*
NC(=O)c1cc2ccncc2c2ccccc12,-15,-7,33,79*,22,0,x,x,Mdm2-MdmX confirm=98*
CCCCN(CC)C(=O)CSc1nc2n[nH]c(C)c2c(=N)n1-c1cccc(C)c1,2,-4,43*,-6,-2,0,10,61*,
CC(=NNC(=S)N(Cc1ccccn1)Cc1ccccn1)c1cnccn1,-9,-2,-72,-52,-10,-2,x,x,
COc1ccc2c3c(n(C)c2c1)[C@H](CO)N(C(C)=O)CC31CN(C(=O)NC(C)C)C1,x,x,x,x,6,x,x,x,
O=c1oc(-c2ccccc2)cc(Cl)c1Cl,31,-103*,42*,74*,-6,0,27,107*,
CCN(CC(=O)Nc1c(F)cccc1F)C(=O)c1cc(S(=O)(=O)N(CC)CC)ccc1N1CCCCC1,14,6,48*,-33,1,0,34,36,
COc1ccc2c3c([nH]c2c1)[C@H](CO)N(C(C)=O)CC31CN(C(C)=O)C1,x,x,x,x,-8,x,x,x,
CN(C)c1ncnc2c1ccn2C1OC(CO)C(O)C1O (stereo not drawn),-15,-63*,44*,36,23,4,34,27,
C[C@@H]1CN([C@H](C)CO)C(=O)Cc2cc(NC(=O)C3CCCCC3)ccc2O[C@@H]1CN(C)Cc1ccc(Cl)c(Cl)c1,x,x,x,x,9,x,x,x,
CCCCC(=O)NC(c1ccccc1OC)c1ccc2cccnc2c1O (stereo not drawn),-3,-7,13,-17,20,0,x,x,Mdm2-MdmX confirm=87*
Cc1ccc(S(=O)(=O)NC(CC(C)C)C(=O)NCC(c2ccco2)N2CCCCC2)cc1 (stereo not drawn),104*,13,80*,-22,x,-1,88*,93*,
O=[N+]([O-])c1ccc(S(=O)(=O)CC(CN2CCCCC2)N2CCCCC2)cc1 (stereo not drawn),16,-43,27,81*,x,-4,x,x,Mdm2-MdmX confirm=103*
COc1ccc(CN(C)C[C@@H]2Oc3ccc(NS(=O)(=O)c4c(C)noc4C)cc3CC(=O)N([C@H](C)CO)C[C@H]2C)cc1,x,x,x,x,-2,x,x,x,
Clc1ccccc1/C=N/NC1=Nc2cccc3cccc1c23,17,-14,-203,-21,-36,-2,x,x,
COc1ccc(/C=C2\CCC(C3CCCC3)C2=O)cc1 (stereo not drawn),49,-1,-248,7,-54,1,x,x,
Cc1ccc(S(=O)(=O)/N=C(\Sc2ccccc2)c2ccccc2)cc1,9,3,43*,1,x,-2,56*,49,
Cc1noc(C)c1NC(=O)Nc1ccc2c(c1)C(=O)N([C@@H](C)CO)C[C@H](C)[C@H](CN(C)CC1CCCCC1)OCCCC[C@H](C)O2,x,x,x,x,9,x,x,x,
CCOC(=O)c1ccc2nc(NC(=O)c3ccco3)sc2c1,46,-4,-133,8,x,-2,x,x,
O=C1NC2c3c(I)sc(I)c3C(=O)C2O1 (stereo not drawn),31,9,53*,-16,u,1,4,48,
Cc1nc2ccc(NC(=O)c3nn(CC(C)C)c(=O)c4ccccc34)cc2s1,-8,4,-47,-13,-1,0,x,x,Mdm2-MdmX confirm=93*
O=C(Nc1ccccc1C(=O)NCc1ccco1)Nc1cccc2ccccc12,33,2,54*,5,x,0,6,33,
O=C(C[C@@H]1CC[C@H]2[C@@H](COC[C@@H](O)CN2C(=O)Nc2ccc3c(c2)OCO3)O1)N1CCN(c2ccccc2)CC1,x,x,x,x,-25,x,x,x,
O=C(O)CCSCC(=O)c1ccc2c(c1)OCCO2,23,2,57*,20,x,-2,64*,45,
SMILES,TWEAK Fn14 block,KKLEB tox,HIF-2a inh,CF NFkB inh,LGR2 inh,hiPSC survival,HIF-2a inh conf,HIF-1a counter,others
Cc1noc(C)c1NC(=O)Nc1cccc2c1O[C@@H](CN(C)Cc1ccncc1)[C@@H](C)CN([C@@H](C)CO)C2=O,x,x,x,x,13,x,x,x,
O=c1cccccc1NCc1ccccc1,0,6,-59,1,-18,0,x,x,
O=C(NC12CC3CC(CC(C3)C1)C2)c1ccccc1,6,11,16,-15,-6,2,x,x,
CN(C)c1ccc(-n2cccc2/C=C/[N+](=O)[O-])cc1,60*,-9,91*,-36,x,4,89*,106*,
CCC(=O)Nc1ccc2c(c1)OC[C@H](C)N(Cc1ccccn1)C[C@@H](C)[C@H](OC)CN(C)C2=O,x,x,x,x,-9,x,x,x,
Cc1sc2nc(C3CC3)nc(SCC(=O)N3c4ccccc4CC3C)c2c1C (stereo not drawn),28,-11,-6,3,x,0,x,x,Mdm2-MdmX confirm=101*
C[C@@H]1CN([C@H](C)CO)S(=O)(=O)c2ccc(C3=CCCC3)cc2O[C@H]1CN(C)Cc1ccccn1,x,x,x,x,-20,x,x,x,
O=C(O)CCC1(c2ccccc2)NC(=O)NC1=O (stereo not drawn),-18,-9,44*,-2,27,-1,4,-11,
O=C(NC1CCCCC1)C(c1ccccc1)N(C(=O)c1cccs1)c1ccc2c(c1)OCO2 (stereo not drawn),1,-9,0,15,7,1,x,x,
CCCCN=C1NN=C(c2ccc(C)c(C)c2)CS1,-8,-2,-260,-5,-85,-1,x,x,
FC(F)(F)c1cc(-c2ccccc2)nc(N2CCCCC2)n1,22,-9,11,6,9,-1,x,x,
C[C@H](CO)N1C[C@H](C)[C@H](CN(C)Cc2ccc(-c3ccccc3)cc2)Oc2c(NC(=O)C3CCCCC3)cccc2C1=O,x,x,x,x,8,x,x,x,
